Results as given in publication PMC7862700, “An all-to-all approach to the identification of sequence-specific readers for epigenetic DNA modifications on cytosine”.

Assays:
Assay in all cases: DAPPL (digital affinity profiling via proximity ligation, sequencing); 10 mM Tris-HCl pH 7.5, 50 mM NaCl, 1 mM DTT, 4% glycerol, room temperature, 30 min; GST-TFs on glutathione beads, 16-mer random dsDNA library, 0.1% formaldehyde crosslink after washing; high values mean tight binding
Details in all cases: protein: recombinant; tags: N-terminal GST; dsDNA, one strand shown
[1] = target: T1, FLI1 (Homo sapiens, UniProt Q01543 1-452)
T1 sequence: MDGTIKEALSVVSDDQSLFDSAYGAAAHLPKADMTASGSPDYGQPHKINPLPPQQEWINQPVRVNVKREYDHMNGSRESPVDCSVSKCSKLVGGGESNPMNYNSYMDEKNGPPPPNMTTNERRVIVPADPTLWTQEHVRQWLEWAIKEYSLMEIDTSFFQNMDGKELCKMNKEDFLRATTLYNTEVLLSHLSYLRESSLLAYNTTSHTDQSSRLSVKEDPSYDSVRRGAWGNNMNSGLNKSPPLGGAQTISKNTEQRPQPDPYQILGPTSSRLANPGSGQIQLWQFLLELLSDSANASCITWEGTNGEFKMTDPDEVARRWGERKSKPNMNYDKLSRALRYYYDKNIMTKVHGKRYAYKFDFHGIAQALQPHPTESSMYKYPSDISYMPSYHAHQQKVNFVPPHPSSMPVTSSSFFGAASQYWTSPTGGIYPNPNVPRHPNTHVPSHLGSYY
Summary of the method: (§1)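 Each value of binding signal is a hexamer's read frequency for a factor divided by the same hexamer's frequency in the tag-only sample. Barcoded, bead-captured GST fusions of human transcription factors made in yeast were pooled with that sample and incubated with 200 nmole of a random double-stranded 16-mer DNA library in Tris/NaCl/DTT/glycerol buffer at room temperature for 30 min. Washing, 0.1% formaldehyde crosslinking, proximity ligation, PCR and Illumina NextSeq500 sequencing followed.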

[2] = target: T2, ELK1 (Homo sapiens, UniProt P19419 1-428)
T2 sequence: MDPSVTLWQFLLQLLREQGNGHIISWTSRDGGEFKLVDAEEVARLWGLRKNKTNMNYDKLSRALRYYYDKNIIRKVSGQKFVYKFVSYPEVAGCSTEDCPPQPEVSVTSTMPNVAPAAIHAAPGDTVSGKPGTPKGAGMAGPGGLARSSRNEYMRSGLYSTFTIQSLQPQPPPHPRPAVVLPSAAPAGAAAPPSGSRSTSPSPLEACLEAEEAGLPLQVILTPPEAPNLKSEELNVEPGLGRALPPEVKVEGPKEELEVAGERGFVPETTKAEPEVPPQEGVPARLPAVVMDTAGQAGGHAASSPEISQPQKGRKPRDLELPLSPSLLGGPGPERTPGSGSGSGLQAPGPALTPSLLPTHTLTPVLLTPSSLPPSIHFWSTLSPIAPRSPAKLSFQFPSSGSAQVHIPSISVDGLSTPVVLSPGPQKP
Summary of the method: as §1

[3] = target: T3, GABPA (Homo sapiens, UniProt Q06546 1-454)
T3 sequence: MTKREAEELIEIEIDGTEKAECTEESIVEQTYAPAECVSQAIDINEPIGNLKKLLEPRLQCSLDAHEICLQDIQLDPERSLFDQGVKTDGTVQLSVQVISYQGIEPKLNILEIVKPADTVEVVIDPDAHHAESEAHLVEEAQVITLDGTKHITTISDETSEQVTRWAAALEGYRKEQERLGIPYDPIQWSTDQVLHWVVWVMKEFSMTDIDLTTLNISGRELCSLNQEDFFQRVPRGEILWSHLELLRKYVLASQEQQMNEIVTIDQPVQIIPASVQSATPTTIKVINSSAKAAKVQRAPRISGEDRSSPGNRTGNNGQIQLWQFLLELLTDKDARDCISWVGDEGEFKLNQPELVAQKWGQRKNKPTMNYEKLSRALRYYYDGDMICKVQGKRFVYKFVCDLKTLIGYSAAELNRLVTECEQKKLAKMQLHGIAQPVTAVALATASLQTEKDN
Summary of the method: as §1

[4] = target: T4, ERG (Homo sapiens, UniProt P11308 1-479)
T4 sequence: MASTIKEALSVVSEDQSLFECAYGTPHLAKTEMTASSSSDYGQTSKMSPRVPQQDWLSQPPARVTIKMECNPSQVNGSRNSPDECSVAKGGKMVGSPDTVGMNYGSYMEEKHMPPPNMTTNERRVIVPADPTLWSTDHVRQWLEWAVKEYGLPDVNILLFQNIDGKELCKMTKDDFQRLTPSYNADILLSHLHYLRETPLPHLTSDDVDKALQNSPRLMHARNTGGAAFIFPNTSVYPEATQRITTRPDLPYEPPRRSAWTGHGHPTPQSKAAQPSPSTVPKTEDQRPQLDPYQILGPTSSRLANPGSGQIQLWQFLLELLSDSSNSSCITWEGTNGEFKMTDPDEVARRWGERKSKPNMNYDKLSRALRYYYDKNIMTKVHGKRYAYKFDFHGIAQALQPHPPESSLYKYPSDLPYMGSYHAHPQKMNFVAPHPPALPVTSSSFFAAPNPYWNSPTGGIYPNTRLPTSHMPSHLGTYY
Summary of the method: as §1

[5] = target: ELF1 (Homo sapiens, UniProt P32519 1-619)
Summary of the method: as §1

[6] = target: T5, EHF (Homo sapiens, UniProt Q9NZC4 1-300)
T5 sequence: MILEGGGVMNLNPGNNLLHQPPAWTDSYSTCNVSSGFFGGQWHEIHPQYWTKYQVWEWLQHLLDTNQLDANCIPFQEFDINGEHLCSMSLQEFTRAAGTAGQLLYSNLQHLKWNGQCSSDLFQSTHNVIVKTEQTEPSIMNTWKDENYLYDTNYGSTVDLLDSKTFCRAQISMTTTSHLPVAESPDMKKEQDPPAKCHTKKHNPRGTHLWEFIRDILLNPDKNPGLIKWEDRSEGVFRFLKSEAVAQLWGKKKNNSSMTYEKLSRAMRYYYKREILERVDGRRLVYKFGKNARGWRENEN
Summary of the method: as §1

[7] = target: SPI1 (Homo sapiens, UniProt P17947 1-270)
Summary of the method: as §1

[8] = target: SPIB (Homo sapiens, UniProt Q01892 1-262)
Summary of the method: as §1

[9] = target: T6, ELK3 (Homo sapiens, UniProt P41970 1-407)
T6 sequence: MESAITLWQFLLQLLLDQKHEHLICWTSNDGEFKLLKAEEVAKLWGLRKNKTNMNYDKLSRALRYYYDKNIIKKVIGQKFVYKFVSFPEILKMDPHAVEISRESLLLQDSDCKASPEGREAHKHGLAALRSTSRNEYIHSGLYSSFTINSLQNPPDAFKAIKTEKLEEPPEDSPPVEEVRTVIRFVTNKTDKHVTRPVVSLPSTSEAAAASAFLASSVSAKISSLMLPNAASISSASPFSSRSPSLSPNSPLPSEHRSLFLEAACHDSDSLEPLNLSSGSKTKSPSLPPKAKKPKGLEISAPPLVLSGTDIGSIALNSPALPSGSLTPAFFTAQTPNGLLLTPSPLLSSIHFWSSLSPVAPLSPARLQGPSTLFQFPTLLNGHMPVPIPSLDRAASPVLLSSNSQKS
Summary of the method: as §1

[10] = target: T7, FEV (Homo sapiens, UniProt Q99581 1-238)
T7 sequence: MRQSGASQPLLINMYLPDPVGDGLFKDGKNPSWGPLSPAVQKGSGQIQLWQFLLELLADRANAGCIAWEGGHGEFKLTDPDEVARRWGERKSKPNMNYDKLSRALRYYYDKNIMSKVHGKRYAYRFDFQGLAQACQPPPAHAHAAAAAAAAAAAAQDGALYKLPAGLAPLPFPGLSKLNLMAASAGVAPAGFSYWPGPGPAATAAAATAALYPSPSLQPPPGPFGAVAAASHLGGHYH
Summary of the method: as §1

[11] = target: ETV5 (Homo sapiens, UniProt P41161 1-510)
Summary of the method: as §1

[12] = target: T8, SPIC (Homo sapiens, UniProt Q8N5J4 1-248)
T8 sequence: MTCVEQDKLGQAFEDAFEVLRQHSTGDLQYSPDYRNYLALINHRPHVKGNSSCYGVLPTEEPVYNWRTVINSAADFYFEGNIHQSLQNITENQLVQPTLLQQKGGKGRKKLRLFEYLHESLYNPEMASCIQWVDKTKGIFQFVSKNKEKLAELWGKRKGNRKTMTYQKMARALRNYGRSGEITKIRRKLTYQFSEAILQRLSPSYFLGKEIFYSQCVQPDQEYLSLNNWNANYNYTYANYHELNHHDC
Summary of the method: as §1

[13] = target: ELF4 (Homo sapiens, UniProt Q99607 1-663)
Summary of the method: as §1

[14] = target: T9, ELK4 (Homo sapiens, UniProt P28324-2 1-405)
T9 sequence: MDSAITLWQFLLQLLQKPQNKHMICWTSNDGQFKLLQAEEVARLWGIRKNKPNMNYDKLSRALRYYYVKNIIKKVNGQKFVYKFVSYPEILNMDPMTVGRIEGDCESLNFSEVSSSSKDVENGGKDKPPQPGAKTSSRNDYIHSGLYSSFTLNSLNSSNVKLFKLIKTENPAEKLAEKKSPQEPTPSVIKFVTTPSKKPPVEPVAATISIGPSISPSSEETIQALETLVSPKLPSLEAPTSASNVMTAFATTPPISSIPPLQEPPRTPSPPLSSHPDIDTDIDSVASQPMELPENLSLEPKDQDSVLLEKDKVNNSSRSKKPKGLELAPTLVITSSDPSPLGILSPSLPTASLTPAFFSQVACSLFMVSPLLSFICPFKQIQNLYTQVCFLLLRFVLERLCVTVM
Summary of the method: as §1

[15] = target: T10, ETV2 (Homo sapiens, UniProt O00321 1-342)
T10 sequence: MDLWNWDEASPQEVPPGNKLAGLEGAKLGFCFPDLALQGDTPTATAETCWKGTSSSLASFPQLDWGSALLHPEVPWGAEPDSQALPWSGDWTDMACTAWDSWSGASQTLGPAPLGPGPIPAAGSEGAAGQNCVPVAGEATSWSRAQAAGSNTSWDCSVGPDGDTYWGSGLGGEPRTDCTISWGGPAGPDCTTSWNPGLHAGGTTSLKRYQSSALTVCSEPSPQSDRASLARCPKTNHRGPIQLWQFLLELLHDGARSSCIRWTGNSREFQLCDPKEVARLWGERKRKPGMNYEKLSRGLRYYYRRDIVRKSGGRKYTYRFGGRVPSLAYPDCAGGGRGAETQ
Summary of the method: as §1

[16] = target: T11, ELF3 (Homo sapiens, UniProt P78545 1-371)
T11 sequence: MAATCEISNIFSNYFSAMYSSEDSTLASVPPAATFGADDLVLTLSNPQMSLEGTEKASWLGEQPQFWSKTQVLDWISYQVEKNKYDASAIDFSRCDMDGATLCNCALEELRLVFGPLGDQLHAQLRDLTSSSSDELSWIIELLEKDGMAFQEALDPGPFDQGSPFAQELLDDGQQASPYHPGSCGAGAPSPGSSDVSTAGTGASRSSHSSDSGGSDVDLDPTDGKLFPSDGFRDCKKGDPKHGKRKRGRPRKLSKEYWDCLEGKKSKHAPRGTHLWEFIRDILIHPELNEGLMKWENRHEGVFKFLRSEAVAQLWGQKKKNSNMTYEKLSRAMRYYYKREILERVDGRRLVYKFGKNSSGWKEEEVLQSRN
Summary of the method: as §1

[17] = target: ETV1 (Homo sapiens, UniProt P50549 1-477)
Summary of the method: as §1

Chain of ELF1 (P32519 whole entry): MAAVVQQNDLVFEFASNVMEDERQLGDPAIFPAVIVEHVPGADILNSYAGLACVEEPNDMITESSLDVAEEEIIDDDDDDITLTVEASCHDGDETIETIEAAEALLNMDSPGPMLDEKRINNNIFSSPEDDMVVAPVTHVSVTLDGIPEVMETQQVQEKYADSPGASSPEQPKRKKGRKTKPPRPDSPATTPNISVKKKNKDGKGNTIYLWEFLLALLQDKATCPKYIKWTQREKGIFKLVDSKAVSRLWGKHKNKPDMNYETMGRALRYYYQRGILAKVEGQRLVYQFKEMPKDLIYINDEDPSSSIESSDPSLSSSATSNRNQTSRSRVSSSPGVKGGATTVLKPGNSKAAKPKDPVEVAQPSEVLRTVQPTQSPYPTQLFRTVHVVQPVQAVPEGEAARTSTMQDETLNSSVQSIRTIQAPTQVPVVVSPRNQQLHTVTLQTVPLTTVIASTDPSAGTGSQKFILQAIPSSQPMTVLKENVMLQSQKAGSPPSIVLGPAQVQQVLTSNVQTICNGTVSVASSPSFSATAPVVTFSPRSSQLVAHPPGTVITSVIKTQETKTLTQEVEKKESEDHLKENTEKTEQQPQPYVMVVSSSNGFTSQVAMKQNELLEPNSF
Chain of ETV1 (P50549 whole entry): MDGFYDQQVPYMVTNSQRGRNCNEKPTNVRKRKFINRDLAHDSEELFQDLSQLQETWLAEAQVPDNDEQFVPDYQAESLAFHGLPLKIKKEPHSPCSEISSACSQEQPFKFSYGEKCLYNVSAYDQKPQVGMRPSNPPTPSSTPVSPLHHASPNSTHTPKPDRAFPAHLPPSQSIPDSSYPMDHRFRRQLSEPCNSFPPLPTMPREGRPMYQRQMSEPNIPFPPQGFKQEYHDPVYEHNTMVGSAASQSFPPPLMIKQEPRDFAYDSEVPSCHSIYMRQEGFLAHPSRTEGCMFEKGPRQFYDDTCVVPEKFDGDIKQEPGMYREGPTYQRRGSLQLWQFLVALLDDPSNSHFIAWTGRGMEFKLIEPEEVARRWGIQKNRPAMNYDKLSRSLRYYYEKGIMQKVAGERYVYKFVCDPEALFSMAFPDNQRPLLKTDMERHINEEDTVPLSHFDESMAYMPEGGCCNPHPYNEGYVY
Chain of ETV5 (P41161 whole entry): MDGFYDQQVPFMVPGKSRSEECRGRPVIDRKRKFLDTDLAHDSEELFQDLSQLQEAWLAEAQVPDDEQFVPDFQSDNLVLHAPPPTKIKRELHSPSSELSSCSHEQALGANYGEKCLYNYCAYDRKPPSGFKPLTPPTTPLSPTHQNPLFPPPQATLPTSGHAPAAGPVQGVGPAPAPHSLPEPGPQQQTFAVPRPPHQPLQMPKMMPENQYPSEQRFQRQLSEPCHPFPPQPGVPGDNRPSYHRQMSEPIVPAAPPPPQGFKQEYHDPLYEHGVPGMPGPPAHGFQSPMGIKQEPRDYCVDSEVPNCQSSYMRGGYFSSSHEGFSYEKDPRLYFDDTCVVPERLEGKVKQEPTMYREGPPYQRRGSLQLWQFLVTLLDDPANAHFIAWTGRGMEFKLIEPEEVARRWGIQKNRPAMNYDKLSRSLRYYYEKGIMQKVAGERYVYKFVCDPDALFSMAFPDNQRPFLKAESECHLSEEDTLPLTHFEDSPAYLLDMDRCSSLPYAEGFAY
Chain of ELF4 (Q99607 whole entry): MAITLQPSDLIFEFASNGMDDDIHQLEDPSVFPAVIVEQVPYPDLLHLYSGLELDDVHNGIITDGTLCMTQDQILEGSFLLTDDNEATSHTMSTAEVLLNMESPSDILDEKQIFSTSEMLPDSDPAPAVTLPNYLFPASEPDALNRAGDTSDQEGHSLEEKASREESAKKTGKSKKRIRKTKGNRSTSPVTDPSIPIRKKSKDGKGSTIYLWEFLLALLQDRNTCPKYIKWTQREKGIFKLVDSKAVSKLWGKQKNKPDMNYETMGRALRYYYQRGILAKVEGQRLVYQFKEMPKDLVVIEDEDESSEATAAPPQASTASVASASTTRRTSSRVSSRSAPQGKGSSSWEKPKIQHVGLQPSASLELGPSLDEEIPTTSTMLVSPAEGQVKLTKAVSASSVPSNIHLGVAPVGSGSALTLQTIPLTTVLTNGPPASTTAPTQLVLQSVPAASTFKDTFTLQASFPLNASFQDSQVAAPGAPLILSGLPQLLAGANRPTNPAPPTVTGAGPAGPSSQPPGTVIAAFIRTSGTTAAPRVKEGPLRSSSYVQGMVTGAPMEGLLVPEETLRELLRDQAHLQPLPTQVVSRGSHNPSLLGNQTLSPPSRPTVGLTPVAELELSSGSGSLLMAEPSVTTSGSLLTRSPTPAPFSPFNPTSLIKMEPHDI
Chain of SPIB (Q01892 whole entry): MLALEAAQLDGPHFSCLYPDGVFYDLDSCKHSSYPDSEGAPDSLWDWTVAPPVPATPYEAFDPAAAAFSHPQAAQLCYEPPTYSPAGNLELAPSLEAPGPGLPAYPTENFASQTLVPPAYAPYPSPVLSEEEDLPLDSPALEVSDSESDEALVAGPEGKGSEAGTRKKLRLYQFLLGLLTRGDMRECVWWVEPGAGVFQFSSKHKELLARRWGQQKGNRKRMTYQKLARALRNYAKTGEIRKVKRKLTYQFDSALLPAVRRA

| Sequence | binding signal [1] | binding signal [2] | binding signal [3] | binding signal [4] | binding signal [5] | binding signal [6] | binding signal [7] | binding signal [8] | binding signal [9] | binding signal [10] | binding signal [11] | binding signal [12] | binding signal [13] | binding signal [14] | binding signal [15] | binding signal [16] | binding signal [17] |
| --- | --- | --- | --- | --- | --- | --- | --- | --- | --- | --- | --- | --- | --- | --- | --- | --- | --- |
| CTCCGT | 1.32 fold enrichment (6-mer frequency, TF over GST control) | 1.28 fold enrichment (6-mer frequency, TF over GST control) | 1.22 fold enrichment (6-mer frequency, TF over GST control) | 1.16 fold enrichment (6-mer frequency, TF over GST control) | 1.21 fold enrichment (6-mer frequency, TF over GST control) | 1.15 fold enrichment (6-mer frequency, TF over GST control) | 1.19 fold enrichment (6-mer frequency, TF over GST control) | 1.13 fold enrichment (6-mer frequency, TF over GST control) | 1.38 fold enrichment (6-mer frequency, TF over GST control) | 1.14 fold enrichment (6-mer frequency, TF over GST control) | 1.24 fold enrichment (6-mer frequency, TF over GST control) | 1.14 fold enrichment (6-mer frequency, TF over GST control) | 1.3 fold enrichment (6-mer frequency, TF over GST control) | 1.37 fold enrichment (6-mer frequency, TF over GST control) | 1.17 fold enrichment (6-mer frequency, TF over GST control) | 1.13 fold enrichment (6-mer frequency, TF over GST control) | 1.15 fold enrichment (6-mer frequency, TF over GST control) |
| TGCACG | 1.12 fold enrichment (6-mer frequency, TF over GST control) | 1.06 fold enrichment (6-mer frequency, TF over GST control) | 1.18 fold enrichment (6-mer frequency, TF over GST control) | 1.03 fold enrichment (6-mer frequency, TF over GST control) | 1.16 fold enrichment (6-mer frequency, TF over GST control) | 1.22 fold enrichment (6-mer frequency, TF over GST control) | 1.12 fold enrichment (6-mer frequency, TF over GST control) | 1.23 fold enrichment (6-mer frequency, TF over GST control) | 1.15 fold enrichment (6-mer frequency, TF over GST control) | 1.15 fold enrichment (6-mer frequency, TF over GST control) | 1.14 fold enrichment (6-mer frequency, TF over GST control) | 1.03 fold enrichment (6-mer frequency, TF over GST control) | 1.13 fold enrichment (6-mer frequency, TF over GST control) | 1.24 fold enrichment (6-mer frequency, TF over GST control) | 1.22 fold enrichment (6-mer frequency, TF over GST control) | 1.26 fold enrichment (6-mer frequency, TF over GST control) | 1.06 fold enrichment (6-mer frequency, TF over GST control) |
